Assay [1] deals with Cellular tumor antigen p53 (Homo sapiens) (UniProt P04637). Put plainly: Primary qHTS for small molecule compounds that upregulate eGFP-tagged delta133p53alpha (in N-terminal) cells. (AID 2060322). Also: nearly all actives have a fitted effect of over 75% in size.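 As to activation: series mostly up to about 56 µM; 0% = DMSO vehicle and 100% = reference activator.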 The note with it: NCI-H358 eGFP-delta133p53alpha fluorescence, 24 h; activation: stronger effect = higher value. The gist of the method:
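NCI-H358 cells pre-induced 24 h with 10 ng/ml doxycycline to express N-terminal eGFP-delta133p53alpha, then dosed 24 h at 37C without doxycycline; fixed, Hoechst-stained, GFP intensity by laser scanning cytometry, normalized to DMSO (0%) and 57.5 uM 5-azacytidine (100%).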
On the technique in general: Quantitative high-throughput screening tests each substance at several concentrations.

Assay [2] is described as follows: BET inhibitor-based combinations targeting novel dependencies in MECOM-rearranged (r) AML: OCI-AML3 cell line (AID 2202232). Also: nearly all actives have a fitted effect of over 35% in size. Conditions: Potency: OCI-AML3 viability. The procedure, abridged: (§1)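 Cells were plated at 500 per well and exposed to an 11-point dose series of each drug for 48 hr. Viability was measured by CellTiter-Glo luminescence, normalized to DMSO and empty-well controls, and summarized as AUC and per-cell-line Z-AUC.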

A short description of assay [3]: BET inhibitor-based combinations targeting novel dependencies in MECOM-rearranged (r) AML: HNT-34 cell line (AID 2202234). Also: nearly all actives have a fitted effect of over 35% in size. The gist of the method:
(§2)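 Activity is given as area under the curve and as Z-AUC, mean-centred within each cell line. It comes from 11-point dose curves normalized to DMSO and empty wells. CellTiter-Glo luminescence was read after 48 hr drug exposure of 500 cells/well.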

A short description of assay [4]: BET inhibitor-based combinations targeting novel dependencies in MECOM-rearranged (r) AML: AML-194 cell line (AID 2202237; also: nearly all actives have a fitted effect of over 40% in size). The gist of the method:
as §1

The nature of assay [5]: BET inhibitor-based combinations targeting novel dependencies in MECOM-rearranged (r) AML: MV-4-11 cell line (AID 2202233). Also: nearly all actives have a fitted effect of over 45% in size. The procedure, abridged:
as §2

A short description of assay [6]: BET inhibitor-based combinations targeting novel dependencies in MECOM-rearranged (r) AML: UCSD-AML1 cell line (AID 2202235). Also: nearly all actives have a fitted effect of over 40% in size. The procedure, abridged: as §2
The nature of assay [7]: BET inhibitor-based combinations targeting novel dependencies in MECOM-rearranged (r) AML: AML-191 cell line (AID 2202236; also: nearly all actives have a fitted effect of over 35% in size). The procedure, abridged:
as §1

Values joined by “and” are separate entries in the source; they are usually repeats but may differ in a detail not shown here. Equal entries are not always repeated. Results filed as inconclusive are left out. A number with no mark means an inactive call. Active and inactive are the calls of the source. Calls follow the shape of the dose curve; as a rule, active = well fitted curve in the direction sought with a large enough effect; inconclusive = small, poorly fitted or top-dose-only effect, or another doubt; inactive = no such curve, though single readings can be large; an effect the other way counts as inactive or inconclusive.
Potency is read from the fitted curve at half-maximal effect.

Cellular tumor antigen p53 (Homo sapiens), sequence (P04637 whole entry, looked up): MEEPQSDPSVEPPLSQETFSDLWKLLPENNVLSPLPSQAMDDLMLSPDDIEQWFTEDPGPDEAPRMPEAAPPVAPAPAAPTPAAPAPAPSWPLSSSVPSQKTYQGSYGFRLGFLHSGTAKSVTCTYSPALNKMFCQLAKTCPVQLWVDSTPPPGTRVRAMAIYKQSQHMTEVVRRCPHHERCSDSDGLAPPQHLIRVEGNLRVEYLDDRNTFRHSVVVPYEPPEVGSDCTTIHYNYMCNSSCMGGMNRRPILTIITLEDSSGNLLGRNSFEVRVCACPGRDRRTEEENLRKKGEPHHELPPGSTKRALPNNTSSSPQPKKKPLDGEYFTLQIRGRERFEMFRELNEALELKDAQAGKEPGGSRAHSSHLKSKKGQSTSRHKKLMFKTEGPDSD

Regarding `CC1=CC(=O)c2ccccc2C1=O`, the activation in assay [1] is 1.69% and -31.8%. Further, the Potency in assay [2] is 18.6 µM (active); in assay [3], 23.5 µM (active); in assay [4], 18.6 µM (active).

As for `O=C(Nc1ccccc1Br)N[C@@H]1CCN(c2ccc(C(F)(F)F)cn2)C1`, the activation in assay [1] was 10.1%. In addition, the Potency entry in assay [5], in assay [3], in assay [6], in assay [7] and in assay [4] was “inactive” in each case.

Regarding `Cc1ccc(C(C)(O)c2nc3ccccc3s2)c(C)c1` (stereo unspecified), the activation in assay [1] was 5.91%. Besides, the Potency entry in assay [2], in assay [6] and in assay [7] was “inactive” in each case.

As to `CCN(CC)CCCCNc1nc2cc(Cl)c(Cl)cc2nc1-c1ccc(-c2cccs2)s1`, the Potency in assay [1] was 6.85 µM (active); in assay [2], 20.9 µM (active); in assay [7], 26.3 µM (active).

In the case of `O=c1c(-n2ccnn2)c[nH]n1-c1cc(N2CCOCC2)ncn1`, the activation in assay [1] was 44.9%. Moreover, the Potency in assay [5] is 20.9 µM (active).

Regarding `Cn1c(=O)c(F)c(Nc2ccc(I)cc2F)c2c(=O)n(C[C@@H](O)CO)cnc21`, the activation in assay [1] is 15.6%. The results for the Potency in assay [2], in assay [3] and in assay [6] were 0.0059 µM (active), 0.0833 µM (active) and 1.32 µM (active), respectively.

`COc1ccc(Nc2cc(-c3cnc(N)nc3)nc(N3CCOCC3)n2)cn1`: in assay [1], the activation is 24.5%. For the same compound, the Potency in assay [5] is 5.25 µM (active).

Turning to `O=[N+]([O-])c1ccc(Nc2ccccc2-c2ccccc2)c2nonc12`, the Potency in assay [1] was 9.68 µM (active); in assay [5], 26.3 µM (active); in assay [3] it was 23.5 µM (active); in assay [7] it was 20.9 µM (active). In addition, in assay [6], the Potency entry is “inactive”.

Consider `CCc1nc(N)nc(N)c1-c1ccc(Cl)cc1`, for which the activation in assay [1] was -15.9% and -12.3%. Besides, the Potency in assay [5] was 14.8 µM (active). The Potency entry in assay [3] and in assay [6] was “inactive” throughout.

On to `CC[C@@]1([C@@H]2O[C@@H]([C@H]3O[C@@](O)(CO)[C@H](C)C[C@H]3C)C[C@H]2C)CC[C@H]([C@]2(C)CC[C@]3(C[C@H](O)[C@@H](C)[C@@H]([C@@H](C)[C@@H](OC)[C@H](C)C(=O)O)O3)O2)O1`, for which the activation in assay [1] is 7.91%. Besides, the results for the Potency in assay [5], in assay [3] and in assay [6] were 0.574 µM (active), 0.0811 µM (active) and 0.288 µM (active), respectively.

As to `C[C@H]1C[C@@H]2[C@H]([C@@H](O)C[C@@]3(C)[C@H]2CC[C@]3(O)C(=O)CO)[C@@]2(C)C=CC(=O)C=C12`, the activation in assay [1] was 5.86%. Besides, the Potency result in assay [2] and in assay [5] was “inactive” each time. Also, the Potency in assay [7] was 0.263 µM (active); in assay [4] it was 0.209 µM (active).

Turning to `O=C1CSC(=O)N1C(CCc1ccncc1)COc1ccc(-c2cccc([N+](=O)[O-])c2)cc1` (stereo unspecified), in assay [1], the activation was -7.57%. Also, the Potency in assay [5] is 16.6 µM (active). Further, the Potency result in assay [6] was “inactive”.

As for `Cc1cc2c(F)c(Oc3ncnn4cc(OC[C@@H](C)O)c(C)c34)ccc2[nH]1`, the activation in assay [1] was -34.1%. Moreover, in assay [6], the Potency entry was “inactive”.

For the compound `Cc1nc2ccc(C(=O)N3CCC4(CC3)CC(=O)c3c(cnn3C(C)C)C4)cc2[nH]1`, in assay [1], the activation is 23%. For the same compound, the Potency entry in assay [6] and in assay [4] was “inactive” each time.

On to `CC(COc1ccccc1)N(CCCl)Cc1ccccc1` (stereo unspecified), for which the activation in assay [1] is -9.21% and 7.69%. For the same compound, the Potency in assay [3] is 16.6 µM (active). For the same compound, the Potency entry in assay [6] and in assay [7] was “inactive” throughout.

As to `CCOC(CN1C(=O)[C@](CC(=O)Nc2ccc(C)cc2)(NC(=O)Nc2ccc(C)cc2)c2ccccc21)OCC`, in assay [1], the activation is 0.237%. Also, in assay [5], the Potency was 23.5 µM (active). For the same compound, the Potency result in assay [6] was “inactive”.

Take `C[N+](C)([O-])CCNc1ccc(NCC[N+](C)(C)[O-])c2c1C(=O)c1c(O)ccc(O)c1C2=O`: in assay [1], the activation is 9.32%. Further, the Potency in assay [5] was 0.468 µM (active); in assay [6], 9.34 µM (active).

`Cc1ccc(NC(=O)c2ccc(CN3CCN(C)CC3)cc2)cc1Nc1nccc(-c2cccnc2)n1`: the activation in assay [1] was -19.4% and -18.4% and -2.86%. Also, in assay [6], the Potency entry was “inactive”.

Turning to `COC(=O)C1C2CC3c4[nH]c5cc(OC)ccc5c4CCN3CC2CC(OC(=O)c2cc(OC)c(OC)c(OC)c2)C1OC` (stereo unspecified), the activation in assay [1] is 4.12%. Moreover, the Potency in assay [5] was 20.9 µM (active). Besides, the Potency entry in assay [6] was “inactive”.

For the compound `C[C@H](NC(=O)[C@@H](O)c1cc(F)cc(F)c1)C(=O)N[C@@H]1C(=O)N(C)c2ccccc2-c2ccccc21`, the activation in assay [1] is 10.4%. In addition, the Potency entry in assay [5], in assay [3], in assay [6] and in assay [4] was “inactive” in each case.

As for `CCc1ccc(CCOc2ccc(CC3SC(=O)NC3=O)cc2)nc1` (stereo unspecified), in assay [1], the activation is 7.53% and -1.15%. The Potency in assay [4] is 5.25 µM (active).

Turning to `CC[C@@H]([C@H](C)O)n1ncn(-c2ccc(N3CCN(c4ccc(OCC5CO[C@@](Cn6cncn6)(c6ccc(F)cc6F)C5)cc4)CC3)cc2)c1=O` (stereo partly specified), the activation in assay [1] is 7.66%. In assay [6], the Potency result was “inactive”. In assay [4], the Potency is 4.17 µM (active).

In the case of `O=C(O)CCNC(=O)c1ccc(N=Nc2ccc(O)c(C(=O)O)c2)cc1`, the activation in assay [1] is -19.8% and -1.86%. Also, the Potency result in assay [5], in assay [3], in assay [6], in assay [7] and in assay [4] was “inactive” throughout.

For `CCCCc1oc2ccccc2c1C(=O)c1cc(I)c(OCCN(CC)CC)c(I)c1`, the activation in assay [1] was -16.4% and -32.6%. In addition, the Potency is 18.6 µM (active) in assay [5], 23.5 µM (active) in assay [6] and 20.9 µM (active) in assay [7].

The values are drawn from PubChem BioAssay (NCATS).
